Assay results from the supplement of paper PMC4723716.
Whole data set: some 3,600 compounds, median “viability index relative to DMSO control” near 0.81, cut for the lowest 2% near 0.13. This excerpt belongs to a sample that is enriched for the lowest values.

The compounds below were run on Plasmodium falciparum NF54 stage V gametocytes (assay: viability index relative to DMSO control (fraction); higher = less gametocyte killing). Conditions: 1.25 µM, incubation time: 72 h.
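Note: Saponin-lysis sexual stage assay in serum-free medium: MitoTracker Red CMXRos staining plus saponin, high-content imaging, particle count per well divided by plate mean of DMSO wells.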

Row | SMILES | viability index
1 | CNC(=O)c1nn(C)c2c1CC(NCC1CCCCC1)CC2 (centres undefined) | 0.702
2 | COc1ccc2nc(Nc3nc(-c4ccccn4)cs3)sc2c1 | 0.331
3 | CCCN(CCC)CC(O)COc1ccccc1C(=O)Nc1ccccc1 (centres undefined) | 0.65
4 | Cn1c(SCc2cccc([N+](=O)[O-])c2)nc2c(c1=O)SCC2 | 0.818
5 | CCOC(=O)c1c(NC(=O)Cc2ccc([N+](=O)[O-])cc2)sc2c1CCCC2 | 1.02
6 | CC(=O)N(C1=C(N2CCOCC2)C(=O)c2ccccc2C1=O)c1ccc(Cl)c(Cl)c1 | 0.351
7 | COc1cncc(-c2cncc(-c3ccc(Oc4ccccc4)cc3)n2)c1 | 0.899
8 | Cc1ccnc(Nc2nc(-c3ccccn3)cs2)c1 | 0.0192
9 | CC(NC(=O)C(=O)N1CCCCC1)C(c1cccs1)N1CCOCC1 (centres undefined) | 0.787
10 | CCN1CCC(NC2CCCc3c2[nH]c2ccc([N+](=O)[O-])cc32)CC1 (centres undefined) | 1.07
11 | Cc1nc2c(C)cccc2c(O)c1CC=C(Cl)Cl | 0.759
12 | FC(F)(F)c1ccc(Nc2nnnc3ccccc23)cc1 | 1.04
13 | COc1ccc(-c2c[n+](CC(=O)c3cccc(OC)c3)c3n2CCC3)cc1 | 0.74
14 | O=C1C(Sc2nc[nH]n2)=CC(=NS(=O)(=O)c2cccs2)c2ccccc21 | 0.707
15 | Cc1oc2c(c1C(=O)N1CCN(C)CC1)C(=O)c1ccccc1C2=O | 0.43
16 | O=C(Nc1ccc(-c2nc3ccccc3[nH]2)cc1)c1cccc(C(=O)Nc2ccc(-c3nc4ccccc4[nH]3)cc2)n1 | 0.0331
17 | CCOC(=O)c1c(C)oc2c1C(=O)c1ccccc1C2=O | 0.902
18 | O=[N+]([O-])c1ccc2nc(Nc3ccccc3)c(Nc3ccccc3)nc2c1 | 0.481
19 | CC(C)Nc1nc(-c2cccnc2)nc2ccccc12 | 1.12
20 | CN(C)c1ccc(C=C2SC(=Nc3ccc(O)cc3)NC2=O)cc1 | 0.727
21 | O=[N+]([O-])c1ccc2nc(NC3CCCCC3)c(NC3CCCCC3)nc2c1 | 0.86

Row | SMILES | viability index
22 | Cc1cc([N+](=O)[O-])ccc1-c1ccc(C(=O)Nc2ccc(-c3nc4ccccc4[nH]3)cc2)o1 | 0.622
23 | COc1cnc(-c2ccccn2)nc1N1CCCC1 | 0.0429
24 | O=C(c1ccc([N+](=O)[O-])cc1)c1ccc(Cl)c(Cl)c1 | 0.574
25 | CN(C)CCCNc1c2ccccc2nc2ccccc12 | 0.0224
26 | CCN1C(=Cc2sc3ccccc3[n+]2C)C=Cc2ccc(C)cc21 | 0.51
27 | Cc1cccc(-c2nc3cc(NC(=O)c4ccc([N+](=O)[O-])o4)ccc3o2)c1 | 0.0679
28 | CC(=O)N(C1=C(N2CCN(C)CC2)C(=O)c2ccccc2C1=O)c1cc(C)cc(C)c1 | 0.521
29 | Cc1cc(N2CCN(C)CC2)nc2ccc(NC(=O)c3ccc(Br)o3)cc12 | 0.924
30 | CCOc1ccccc1C1C(C#N)=C(SCC(=O)Nc2ccc(Cl)cc2)NC(C)=C1C(=O)Nc1ccccc1 (centres undefined) | 0.5
31 | Cc1cc(I)ccc1N1C(=O)C2C3c4ccccc4C(CO)(c4ccccc43)C2C1=O (centres undefined) | 1.06
32 | Cc1ccccc1N1C(=O)C2C3c4ccccc4C(C(=O)O)(c4ccccc43)C2C1=O (centres undefined) | 0.616
33 | CCOC(=O)C1CCN(C(=O)c2c(C)oc3c2C(=O)c2ccccc2C3=O)CC1 | 0.0992
34 | CCCn1nc(Oc2nc(NCC)cc(OC)n2)ccc1=O | 0.859
35 | CCOc1ccc2nc(C)cc(Nc3ccc(C)c(Cl)c3)c2c1 | 0.852
36 | COc1ccc(C(OCCS(=O)(=O)CCO)(c2ccccc2)c2ccc(OC)cc2)cc1 | 0.0248
37 | O=C(CC1OC(=O)c2ccccc21)c1ccc(Cl)cc1 (centres undefined) | 0.496
38 | COc1cc(C(c2c(C)n(C)n(-c3ccccc3)c2=O)c2c(C)n(C)n(-c3ccccc3)c2=O)cc(Cl)c1OCc1ccccc1 | 0.699
39 | CCOC(=O)C1=C(C)N=c2sc(=Cc3cccc(OCc4cccc5ccccc45)c3)c(=O)n2C1c1ccc(OC)cc1OC (centres undefined) | 0.924
40 | O=C(c1cc2n(n1)C(C(F)(F)F)CC(c1ccc3c(c1)OCO3)N2)N1CCN(C(c2ccccc2)c2ccccc2)CC1 (centres undefined) | 0.682
41 | Cc1c(Cl)cccc1NCC(=O)NN=C1CCCC1 | 0.779
42 | O=C(O)c1ccc(S(=O)(=O)c2ccc3c(c2)C(=O)N(c2ccc(Sc4ccc([N+](=O)[O-])cc4)cc2)C3=O)cc1 | 0.887

Row | SMILES | viability index
43 | CC(=NNC(=O)c1ccc(C)cc1)c1ccccn1 | 0.294
44 | O=C(Nc1ccc(-c2nc3cc(NC(=O)c4cccs4)ccc3[nH]2)cc1)c1cccs1 | 1.05
45 | O=C(Nc1cc(Cl)cc(Cl)c1)Nc1cccc(C(F)(F)F)c1 | 1.06
46 | CC(=O)N(C1=C(N(C)C)C(=O)c2ccccc2C1=O)c1cc(C)cc(C)c1 | 0.0811
47 | COc1cc(Nc2cncc(-c3ccc(C(N)=O)cc3)n2)cc(OC)c1OC | 0.0179
48 | CC1=C(C(=O)OC2CCCCC2)C(c2ccc(F)c(F)c2)C2=C(CCCC2=O)N1 (centres undefined) | 0.855
49 | O=[N+]([O-])c1cc([N+](=O)[O-])c2cccnc2c1Nc1cccc2cccnc12 | 0.209
50 | CCCCOc1ccc(N(C(C)=O)C2=C(N3CCCCC3)C(=O)c3ccccc3C2=O)cc1 | 0.301
51 | CCC(C)(C)c1ccc(Oc2ccc(NC(=O)c3ccc([N+](=O)[O-])o3)cc2)cc1 | 0.362
52 | Cc1ccc(NC(=O)c2ccc(NCCCN3CCCCCC3)c([N+](=O)[O-])c2)cc1F | 1.51
53 | CC(=O)N(C1=C(N2CCOCC2)C(=O)c2ccccc2C1=O)c1ccc(Br)cc1 | 0.408
54 | CSc1ccc(C=CC(=O)NC(=O)c2ccccc2O)cc1 | 0.661
55 | CCN1C(=Cc2cccc[n+]2C)C=Cc2ccccc21 | 1.01
56 | COc1ccc(CNC2CCN(c3cccc(NC(=O)C4CC4)c3)CC2)cc1 | 1.12
57 | COc1ccc2sc(Nc3nc(-c4ccccn4)cs3)nc2c1 | 0.876
58 | Cc1cccc(CCNc2cc(C)nc3ncnn23)c1 | 0.982
59 | CCCCNC(=O)c1nn(-c2ccc(OC)cc2)c(=O)c2ccccc12 | 0.946
60 | COc1cc(Nc2cncc(-c3ccncc3)n2)cc(OC)c1OC | 0.524
61 | O=C1C=C(Nc2cccc(C(F)(F)F)c2)C(=O)c2ccccc21 | 0.0673
62 | CC(=O)N(C1=C(N2CCOCC2)C(=O)c2ccccc2C1=O)c1cc(C)cc(C)c1 | 0.0695
63 | Oc1c(C(Nc2ccccn2)c2ccc(Br)cc2)ccc2cccnc12 (centres undefined) | 1.1

Row | SMILES | viability index
64 | N#CC(=CC=Cc1ccc([N+](=O)[O-])o1)c1nc2ccccc2[nH]1 | 0.0143
65 | CC(C)CN1C(=O)c2ccccc2C(C(=O)Nc2cccc(Cl)c2)C1c1cccs1 (centres undefined) | 0.209
66 | Cc1oc2c(c1C(=O)N1CCC(C)CC1)C(=O)c1ccccc1C2=O | 0.587
67 | CCCc1ccc(C(=O)NC(=O)c2ccccc2O)cc1 | 1.05
68 | CCCOC(=O)C1=C(C)NC2=C(C(=O)CC(c3ccc(OC)c(OC)c3)C2)C1c1cccc(Br)c1 (centres undefined) | 0.83
69 | COc1ccccc1NC1=CC(=NS(=O)(=O)c2ccc(F)cc2)c2ccccc2C1=O | 0.189
70 | COc1ccc(Nc2nc(N3CCCC3)c3ccccc3n2)cc1 | 0.74
71 | C=CCCC(=O)N1CCC(C(=O)Nc2ccc(-c3nc4ccccc4o3)cc2)CC1 | 0.846
72 | O=[N+]([O-])c1cc(Br)c(Nc2ccccc2)c([N+](=O)[O-])c1 | 0.0522
73 | CCN(C(C)=O)C1=C(N2CCOCC2)C(=O)c2ccccc2C1=O | 0.538
74 | CC(=O)N(C1=C(N2CCCCC2)C(=O)c2ccccc2C1=O)c1ccc(F)c(F)c1 | 0.837
75 | CC1CC(N(C(=O)c2ccc(Cl)cc2Cl)c2ccccc2)c2ccccc2N1C(=O)c1ccc(Cl)cc1 (centres undefined) | 0.723
76 | O=C(Cc1ccc(Cl)cc1)NNS(=O)(=O)c1ccc([N+](=O)[O-])cc1 | 0.939
77 | Fc1cccc2sc(Nc3nc(-c4ccccn4)cs3)nc12 | 0.322
78 | COc1ccc(-c2cnnc(NN=Cc3ccc([N+](=O)[O-])o3)n2)cc1 | 0.0154
79 | COc1ccc(NC(=O)c2cnn(-c3ccccc3)c2NC(=O)c2ccco2)cc1 | 0.846
80 | Cc1cc(Nc2cccc(Cl)c2)nc2ccc(NC(=O)c3cccnc3)cc12 | 0.912
81 | COc1ccc(NC(=O)C2c3ccccc3C(=O)N(CC(C)C)C2c2cccs2)cc1OC (centres undefined) | 0.0723
82 | CCCn1c(=N)c(C(=O)NC2CCCCC2)cc2c(=O)n3cccc(C)c3nc21 | 1.15
83 | CN(C)CCCNc1cc(-c2ccccc2)nc2ccccc12 | 0.913
84 | CCC(=O)NCc1nnc(SCc2cccc(C(F)(F)F)c2)n1-c1cccc(OC)c1 | 0.865
